As a reminder, the inhibition is the change of the read-out against control, counted positive when it falls.

The campaign covered roughly 65,000 compounds. About 320 (0.49%) were called active.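 The calls were made as follows: active = the 320 compounds with the highest percent inhibition in the single-dose primary screen, excluding strongly autofluorescent ones (cut at about 32% in these data); inactive = the rest, inconclusive results apart.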 This excerpt belongs to a sample that is enriched for actives.

This test deals with diphosphomevalonate decarboxylase (Streptococcus pneumoniae D39). As to the kind of experiment: S. pneumoniae DPM-DC inhibitors, primary screen, biochemical, PK/LDH-coupled NADH fluorescence (AID 556).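 As to inhibition: kinetic rate of NADH fluorescence loss reporting ADP formed by the decarboxylase; 0% = full reaction rate with carrier and 100% = no-substrate background rate.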 The conditions noted are these: purified DPM-DC, at 10 µM.
The mark [1] stands for this setting: stronger effect = higher value unless noted.
The mark [2] stands for this setting: measured here: pilot screen trials, stronger effect = higher value.

For the compound `c1ccc(CCc2nc(-c3ccncc3)no2)cc1`, the inhibition result under setting [1] is “inactive”.

`Cc1ccccc1CN1CCN(CC(=O)NCc2ccccn2)C1=O`: the inhibition result under setting [1] is “inactive”.

With `COc1ccc2c(c1)C(C)=CC(C)(C)N2C(=O)CNCc1ccc2c(c1)OCO2`, the inhibition under setting [1] was 7% (inactive).

Take `CC(C)c1nc2oc3c(N4CCN(C)CC4)ncnc3c2c2c1CCC2`: the inhibition result under setting [1] is “inactive”.

As for `Cc1cccc(C)c1NC(=O)CCCSc1nnc(-c2ccco2)n1-c1ccccc1`, under setting [1], the inhibition result is “inactive”.

Regarding `NC(=O)c1ccsc1NC(=O)c1ccco1`, the inhibition under setting [1] was 9% (inactive).

Take `Cc1cc(C)c(C#N)c(SCS(=O)c2ccc(C(C)(C)C)cc2)n1` (stereo unspecified): the inhibition entry under setting [1] was “inactive”.

Regarding `O=C(CCS(=O)(=O)c1cccc2nonc12)NCCc1ccccc1Cl`, the inhibition entry under setting [1] is “inactive”.

Consider `CCC1=C(C(=O)OC)C(c2cc(OC)ccc2OC)C(C#N)=C(N)O1` (stereo unspecified), for which, under setting [1], the inhibition is 0% [measured here: pilot screen trials, stronger effect = higher value] and the compound was classed as inactive.

With `CCCN1C(=O)C(NC(C)=O)c2cc(OC)ccc21` (stereo unspecified), the inhibition under setting [1] is 40% (active).

Take `COCCCN1C(=O)c2ccc(C(=O)Nc3ccc(OC)cc3OC)cc2C1=O`: the inhibition entry under setting [1] is “inactive”.

As for `CCC(=O)c1ccc(OCC(O)CN2C(=O)NC(C)(C)C2=O)cc1` (stereo unspecified), under setting [1], the inhibition result was “inactive”.

In the case of `CC1(C)CC(=O)C=C(NCc2ccncc2)C1`, under setting [1], the inhibition was 2.5% [measured here: pilot screen trials, stronger effect = higher value] and the outcome was inactive.

For `Cn1c(=NC(=O)C2CC2)sc2cc(F)cc(F)c21`, the inhibition result under setting [1] is “inactive”.

For the compound `CCCC(=O)N=c1sc2cccc(F)c2n1C`, the inhibition result under setting [1] is “inactive”.

As to `Cn1c(=NC(=O)c2ccco2)sc2cccc(F)c21`, the inhibition under setting [1] is 37% (active).

Regarding `c1ccc(-n2ncc3c2ncn2c(C4CCCCC4)nnc32)cc1`, the inhibition result under setting [1] was “inactive”.

Turning to `CC(=O)Nn1cc2c(=O)n(C)c(=O)n(C)c2c1`, the inhibition result under setting [1] is “inactive”.

For the compound `COc1cc(C(=O)N(Cc2ccc(N(C)C)cc2)C2CCS(=O)(=O)C2)cc(OC)c1OC` (stereo unspecified), the inhibition entry under setting [1] was “inactive”.

On to `COc1ccc(OCC(=O)N2CCOCC2)cc1`, for which the inhibition result under setting [1] was “inactive”.

Turning to `CCCCOC(=O)Nc1nccs1`, the inhibition is 1% (inactive) (stronger effect = higher value) and 4.5% under setting [2].

Turning to `CN(C)CCNC(CC(=O)Nc1ccc(Cl)c(Cl)c1)C(=O)O` (stereo unspecified), the inhibition result under setting [1] was “inactive”.

`COc1cc(Cl)cc(C2NC(=O)NC(C)=C2C(=O)NCc2ccccc2)c1O` (stereo unspecified): the inhibition under setting [1] is 12% (inactive).

For `CCOc1ccc(C2C(C(=O)NC)=C(C)Nc3nc4ccccc4n32)cc1OC` (stereo unspecified), the inhibition entry under setting [1] is “inactive”.

For the compound `Cc1onc(-c2ccccc2)c1C(=O)Nc1ccccc1C#N`, the inhibition under setting [1] was 5% (inactive).

In the case of `CC(=O)N1CCc2cc(S(=O)(=O)Nc3ccccc3N3CCN(C)CC3)ccc21`, the inhibition under setting [1] is 1% (inactive).

Regarding `CC(c1cccnc1)N(CCN(C)C)C(=O)Nc1ccc(Cl)c(Cl)c1` (stereo unspecified), under setting [1], the inhibition result was “inactive”.

As for `COc1ccc(C(CNC(=O)c2cccnc2SC)N2CCOCC2)cc1` (stereo unspecified), the inhibition result under setting [1] is “inactive”.

With `COc1cc(C2C(C(=O)Nc3ccccc3OC)=C(C)Nc3ncnn32)ccc1O` (stereo unspecified), the inhibition entry under setting [1] was “inactive”.

As to `Cc1cc(NC(=O)CSc2nnc(-c3ccc(Cl)s3)o2)no1`, under setting [1], the inhibition entry is “inactive”.

In the case of `COc1ccc(OCCCC(=O)Nc2nnc(C3CCCO3)s2)cc1` (stereo unspecified), the inhibition result under setting [1] is “inactive”.

In the case of `O=C(Nc1ccccc1N1CCN(C(=O)c2ccccc2)CC1)c1ccc2c(c1)OCO2`, the inhibition entry under setting [1] was “inactive”.

Consider `Cc1ccc(C)c(S(=O)(=O)N2CC(=O)Nc3ccccc32)c1`, for which the inhibition entry under setting [1] was “inactive”.

For the compound `COc1ccc(S(=O)(=O)N2CCOCC2)cc1C(=O)Nc1nc2ccccc2s1`, the inhibition under setting [1] was 6% (inactive).

With `N#Cc1cccc(NC(=O)CCC2CCCC2)c1`, the inhibition result under setting [1] is “inactive”.

Take `CCCCn1nc(C(=O)N2CCc3ccccc32)c2ccccc2c1=O`: the inhibition by setting is: (stronger effect = higher value) 4% (inactive); under setting [2], 2%.

Regarding `Cc1cc(C)nc(SCc2nnc(SCC(=O)OC3CCCCC3)o2)n1`, the inhibition entry under setting [1] is “inactive”.

Take `Cc1ccc2cc3cc(C(=O)N4CCCCCC4)oc3nc2c1`: the inhibition under setting [1] is 33% (active).

For the compound `O=C(CSc1nnnn1C1CCCC1)Nc1ccc2c(c1)OCCO2`, under setting [1], the inhibition result was “inactive”.

`O=C(O)CCCC(=O)Nc1ccccc1-n1ccnc1`: the inhibition entry under setting [1] was “inactive”.

In the case of `Cc1nc(SCC(=O)Nc2cc(C)on2)c2c(C)c(C)sc2n1`, under setting [1], the inhibition entry is “inactive”.

For the compound `CCOc1ccc(-c2nnn(CC(=O)N3CCN(c4ccc(F)cc4)CC3)n2)cc1OCC`, under setting [1], the inhibition was 0% [measured here: pilot screen trials, stronger effect = higher value] and the call was inactive.

Take `COc1cc(Cl)c(S(=O)(=O)N2CCN(Cc3ccc4c(c3)OCO4)CC2)cc1Cl`: the inhibition entry under setting [1] is “inactive”.

Turning to `Cn1c2c(c(=O)n(C)c1=O)C1c3ccccc3OCC1C(C)(C)O2` (stereo unspecified), under setting [1], the inhibition was 10% (inactive).

With `CC(=O)NCC(=O)N(C)C(C(=O)Nc1ccc2c(c1)OCCO2)c1ccccc1` (stereo unspecified), the inhibition result under setting [1] is “inactive”.

With `Cc1nc(C)c(C(=O)Nc2cccc(C)c2C)o1`, under setting [1], the inhibition entry was “inactive”.

With `CCOC(=O)c1ccc(N2C(=O)CC(N3CC(C)OC(C)C3)C2=O)cc1` (stereo unspecified), the inhibition result under setting [1] is “inactive”.

With `COc1ccc2[nH]c(=O)c(CN(CC3CCCO3)C(=O)Nc3ccccc3)cc2c1` (stereo unspecified), the inhibition under setting [1] is 33% (active).

As to `CCOC(=O)CCCNC(=O)CN1C(=O)NC(CCc2ccccc2)C1=O` (stereo unspecified), the inhibition entry under setting [1] was “inactive”.

Consider `Cc1cc(=O)[nH]c(=S)[nH]1`, for which, under setting [1], the inhibition entry is “inactive”.

For `O=C(O)c1ccc(-n2cccc2)cc1O`, the inhibition under setting [1] was 1% (inactive).

Take `CC(=O)c1cc(-c2ccccc2)[nH]c1N1CCCC1`: the inhibition under setting [1] was 1% (inactive).

As for `CSc1ccc(NC(=O)N2CC(C)OC(C)C2)cc1` (stereo unspecified), under setting [1], the inhibition entry is “inactive”.

Take `Cc1ccc(N2CCN(c3ccc(C)cc3)C2c2ccccn2)cc1`: under setting [1], the inhibition entry is “inactive”.

Take `COc1ccc(-n2nnc3c(=O)n(CC(=O)N4CCC(Cc5ccccc5)CC4)cnc32)cc1`: the inhibition entry under setting [1] is “inactive”.

On to `O=C(c1cc(-c2cccs2)on1)N1CCCCC1`, for which, under setting [1], the inhibition result is “inactive”.

`COc1ccc(-n2c(Cc3cccn3C)nnc2SCC(=O)Nc2cc(C)cc(C)c2)cc1`: the inhibition entry under setting [1] was “inactive”.

Consider `Cc1cc(C)cc(OCc2nnc(SCC(=O)OC3CCCCC3)o2)c1`, for which, under setting [1], the inhibition entry was “inactive”.

For `O=C1NC2(CCCCC2)N=C1c1ccccc1`, the inhibition result under setting [1] was “inactive”.

Take `CCOc1ccc(/C(O)=C2/C(=O)C(=O)N(Cc3cccnc3)C2c2ccc(N(C)C)cc2)c(C)c1` (stereo unspecified): under setting [1], the inhibition is 2% (inactive).

Consider `CCOC(=O)/C=c1\s/c(=C\c2ccccc2OC)c(=O)n1CC(=O)N1CCOCC1`, for which, under setting [1], the inhibition is 4% (inactive).

Consider `CCC(c1nnnn1Cc1ccccc1)N(Cc1cc2cc(OC)ccc2[nH]c1=O)CC1CCCO1` (stereo unspecified), for which the inhibition under setting [1] was 5% (inactive).

On to `CC1(C)CC(CCC(=O)Nc2ccccc2Cl)C(=O)O1` (stereo unspecified), for which, under setting [1], the inhibition result was “inactive”.

Consider `Cc1ccc(N(C(=O)CC2NC(=O)NC2=O)C2(C(=O)NC3CCCC3)CCCCC2)cc1` (stereo unspecified), for which, under setting [1], the inhibition entry is “inactive”.

In the case of `Cc1oc(-c2ccccc2F)nc1CS(=O)(=O)CC(=O)NCCCN(C)C1CCCCC1`, the inhibition under setting [1] was 9% (inactive).

Consider `CCOC(=O)c1c(-n2cnnn2)sc(C)c1C`, for which the inhibition under setting [1] was 2% (inactive).

`CCOC(=O)c1sc(NC(=O)c2cc(S(=O)(=O)N3CCOCC3)ccc2C)nc1C`: under setting [1], the inhibition was 11% (inactive).

As to `COc1ccc(C2CC(c3ccc(Cl)cc3Cl)Nc3nc(N)nn32)cc1OC` (stereo unspecified), the inhibition entry under setting [1] was “inactive”.

`Cc1cc(=O)cc(C)[nH]1`: the inhibition under setting [1] is 42% (active).

As to `COc1ccc(CCNC(=O)CN2CCC(n3nnc4cc(F)ccc43)CC2)cc1OC`, the inhibition entry under setting [1] is “inactive”.

For `COc1ccc(S(=O)(=O)N2CCC(C(=O)N3CCc4ccccc4C3)CC2)cc1OC`, under setting [1], the inhibition result is “inactive”.

In the case of `CCOc1ccccc1N(CC(=O)Nc1ccccc1C(=O)OC)S(C)(=O)=O`, the inhibition entry under setting [1] is “inactive”.

For the compound `N#CCCN1CCN(S(=O)(=O)c2ccc(S(=O)(=O)N3CCCC3)cc2)CC1`, the inhibition under setting [1] was 7% (inactive).

Turning to `O=C(Oc1ccccc1)c1ccc2nccnc2c1`, the inhibition result under setting [1] was “inactive”.

Consider `CCOC(=O)CSc1nccc(N(C)C)c1C#N`, for which the inhibition entry under setting [1] is “inactive”.

For the compound `Cc1ccc(C(=O)N2CCCCCC2)cc1Br`, the inhibition result under setting [1] is “inactive”.

`COc1ccc(OC)c(NC(=O)CN2CCN(C(=O)c3ccco3)CC2)c1`: the inhibition entry under setting [1] is “inactive”.

In the case of `O=C(c1cc(-c2cccc(O)c2)on1)N1CCc2ccccc2C1`, the inhibition under setting [1] is 1% (inactive).

Regarding `COc1ccc2[nH]c(=O)c(CN(Cc3nnnn3CCc3ccccc3)CC3CCCO3)cc2c1` (stereo unspecified), the inhibition under setting [1] was 2% (inactive).

Take `CN(CC(=O)NC1CCCCC1)S(=O)(=O)c1cccc2cccnc12`: the inhibition result under setting [1] was “inactive”.

For `CCOC(=O)CNC(=O)CSc1nnc(COc2ccc(Cl)cc2)n1CC`, the inhibition under setting [1] is 2% (inactive).

Regarding `CC(C)c1nc(-c2ccccn2)no1`, under setting [1], the inhibition entry is “inactive”.

On to `O=C1[C@@H]2C(Cc3ccc(O)cc3)NC3(C(=O)Nc4ccc(F)cc43)[C@@H]2C(=O)N1c1ccc(F)cc1` (stereo partly specified), for which the inhibition entry under setting [1] was “inactive”.

For `CCOC(=O)c1ccc(N2C(=O)CC(Sc3nc(O)c(CC)c(=O)[nH]3)C2=O)cc1` (stereo unspecified), under setting [1], the inhibition result was “inactive”.

With `COc1cccc(C2/C(=C(/O)c3ccncc3)C(=O)C(=O)N2CCCN(C)C)c1` (stereo unspecified), under setting [1], the inhibition was 16% (inactive).

As for `Cc1ccc(S(=O)(=O)N2CCCC2C(=O)NCc2ccco2)cc1` (stereo unspecified), the inhibition under setting [1] was 4% (inactive).

The values above are taken from PubChem BioAssay AID556 (SRMLSC, 2006).
